# In all, about 350,000 compounds went through this assay and about 9,900 (2.8%) were called active. Where a call stands in place of a potency, no number is given. Another 15% or so got no clear call; they are omitted. This is one part of a sample in which actives are shown more often than they occur. Calls come from the whole dose curve; as a rule, active = well fitted activation curve with a large enough effect; inconclusive = small, poorly fitted or top-dose-only effect; inactive = no such curve, though single readings can be large or run the other way.
# Test: A quantitative high throughput screen for small molecules that induce DNA re-replication in MCF 10a normal breast cells. Note: nearly all actives have a fitted effect of over 50% in size.
# Details: MCF 10A DNA re-replication, Hoechst nuclear intensity, 48 h; series mostly up to 46.1 µM
# Source text: H Molecular Libraries Probe Production Network [MLPCN]
# NIH Chemical Genomics Center [NCGC]
# Assay Provider: Melvin DePamphilis, NICHD, NIH
# Eukaryotic cells normally restrict genome duplication to once per cell division. When this process is aberrant, DNA re-replication occurs when cells reinitiate DNA replication before the first round of replication is complete. DNA re-replication induces the DNA damage response, arrests cell proliferation, and triggers apoptosis. The cell cycle components cyclin A, Cdt-1, Cdc6 and geminin are critical regulators of this process and their misregulation results in DNA re-replication in normal and cancer cells. To identify compounds that induce re-replication in normal cells, an image-based assay was used to measure DNA content of nuclei, as detected by the fluorescent DNA binding dye, Hoechst. Cell nuclei were imaged by a fluorescence scanning plate imager and compounds that induce DNA re-replication were identified by the increase of nuclei with elevated fluorescence intensity
# For screening, 250 cells in 5 uL/well were dispensed into black clear 1536-well plates (Aurora) using a solenoid-based dispenser. Following transfer of 23 nL compound or DMSO vehicle by a pin tool, the plates were incubated 48 hr at 37 C and 5% CO2. After addition of 1 uL/well Hoescht stain, the plates were incubated 40 min at 37 C, 5% CO2 and total intensity of fluorescent objects (nuclei) were enumerated by an Acumen Explorer Ex3 (TTP LabTech) fluorescence scanning plate imager (405 nm excitation, 500-530 nm emission).
# Keywords: NIH Roadmap, MLPCN, MLI, MLSMR, qHTS, NCGC, DNA replication, cancer
# Potency is the fitted concentration of half-maximal effect.
row,SMILES,Potency
1,N=C1c2ccccc2-c2ccccc21,inactive
2,CC(=O)NC1=NN(C(C)=O)C(C)(c2ccc(Cl)s2)S1 (stereo not given),8.2 µM (active)
3,CCN(CC)S(=O)(=O)c1ccc(NC(=O)CN(c2cccc(F)c2)S(C)(=O)=O)cc1,inactive
4,O=C(OCC(=O)N1CCCCCC1)c1cnc(Cl)c(Cl)c1,inactive
5,COc1cc2ccccc2cc1C(=O)N(CCN(C)C)c1nc2c(F)cccc2s1,inactive
6,CCC(=O)c1ccc(OCC(=O)N(CC)CC2COc3ccccc3O2)cc1 (stereo not given),inactive
7,Cc1cccc(NC(=O)C2CCCN2S(=O)(=O)c2ccc(F)cc2)c1C (stereo not given),inactive
8,c1ccc(-c2nnc(N3CCOCC3)c3ccccc23)cc1,inactive
9,O=C1CSC(=S)N1c1ccc(O)cc1,16.4 µM (active)
10,O=C(O)c1ccc(NC(=O)C2CCCCC2)cc1,inactive
11,COc1ccc2c(c1)C=CC1(O2)N(CCO)c2ccccc2C1(C)C (stereo not given),20.6 µM (active)
12,Cc1nc(SCc2ccc(F)cc2)c([N+](=O)[O-])[nH]1,inactive
13,OCc1ccc(OCCCOc2cccc3cccnc23)cc1,inactive
14,Cc1cc(Cl)ccc1OCCCC(=O)NCc1ccncc1,inactive
15,CC(OC(=O)CN1C(=O)COc2ccccc21)C(=O)NCc1ccc(F)cc1 (stereo not given),inactive
16,CC(C)Cc1nnc(N)s1,inactive
17,COc1nc(-c2ccc(Cl)cc2)ccc1-c1noc(-c2cccs2)n1,6.51 µM (active)
18,COc1ccc(C(=O)Nc2ccccc2C(=O)NCc2ccco2)cc1,inactive
19,CCOc1ccc(N2C(=O)CC(N(CCc3ccc(OC)c(OC)c3)C(=S)Nc3ccccc3)C2=O)cc1 (stereo not given),23.1 µM (active)
20,CC(=O)Nc1ccc(C(=O)/C=C/c2ccc[nH]2)cc1,inactive
21,O=C(CCC(=O)N1CCN(S(=O)(=O)c2ccc(Cl)cc2)CC1)NCc1cccc(C(F)(F)F)c1,inactive
22,CC(C)(C)c1ccc(/C=C/C(=O)NC2CCS(=O)(=O)C2)cc1 (stereo not given),0.92 µM (active)
23,O=C(N/N=C/c1cc2c(cc1Br)OCO2)C1COc2ccccc2O1 (stereo not given),inactive
24,CCCCN1CC(COc2ccccc2)Oc2cccc(F)c2S1(=O)=O (stereo not given),inactive
25,COc1cccc2c1C(=O)c1c(O)c3c(c(O)c1C2=O)CC(O)(C(C)=NNC(=O)c1ccc(Cl)c(Cl)c1)CC3OC1CC(N)C(O)C(C)O1 (stereo not given),inactive

row,SMILES,Potency
1,CCC(C(=O)N1CCN(S(=O)(=O)c2sc(C(=O)O)c(C)c2C(=O)O)CC1)c1ccccc1 (stereo not given),inactive
2,CC(NC(=O)CN(C)S(=O)(=O)c1ccc(F)cc1)C1CC2CCC1C2 (stereo not given),inactive
3,CCCC(=O)Nc1ccc(C(=O)N/N=C/c2ccc[nH]2)cc1,16.4 µM (active)
4,COc1ccccc1C1=CC(=O)C[C@H](c2ccc(F)cc2)C1,inactive
5,CC(=O)Nc1ccc(NC(=O)COC(=O)c2ccccc2C(=O)c2ccccc2)cc1,inactive
6,COc1ccc(-c2c(C#Cc3ccsc3)c3cc(-c4ccc(CN5CCOCC5)cc4)ccc3n2C)cc1,inactive
7,CCCCNC(=O)CCn1c(=S)[nH]c2cc3c(cc2c1=O)OCO3,inactive
8,CN1C(=O)c2ccc(NC(=O)c3c(F)c(F)c(F)c(F)c3F)cc2C1=O,inactive
9,O=C1c2cccc3cc(Br)cc(c23)C(=O)N1Nc1ccccc1,inactive
10,Cc1cc(/C=N/NC(=O)c2cccnc2)c(C)n1CC(C)C,inactive
11,COc1cccc(/C=N/Nc2ncc(C(F)(F)F)cc2Cl)c1O,1.46 µM (active)
12,Cc1ccc(C(=O)NNC(=O)CSc2nnc3ccccn23)cc1,inactive
13,Cc1nc2ccc(NC(=O)c3cccc(S(=O)(=O)N4CCOCC4)c3)cc2s1,inactive
14,O=C(Nc1cccc(S(=O)(=O)NC2=NCCC2)c1)c1ccc(F)cc1F,inactive
15,O=C(CNC(=O)c1cc(S(=O)(=O)N2CCOCC2)ccc1N1CCCC1)Nc1ccc(F)c(F)c1,inactive
16,CC(=O)Oc1ccc(OC(C)=O)c2c1C1C=CC2CC1,10.3 µM (active)
17,CCOc1ccc(NC(=O)CN(C)C(=O)CSc2ccccc2)cc1OCC,inactive
18,COC(=O)C1=C(C)NC(=S)NC1c1ccc(OCC(=O)N2CC(C)OC(C)C2)c(OC)c1 (stereo not given),inactive
19,C=CC[C@H](CC(=O)OC(C)(C)C)C(=O)OC[C@H]1CCCN1C(=O)[C@H](CC=C)CC(=O)N(CCO)Cc1ccccc1,inactive
20,O=C(COC(=O)Cn1[nH]c(=O)c2ccccc2c1=O)Nc1ncc(Cl)cc1Cl,inactive
21,O=C1/C(=C/c2ccc3c(c2)OCO3)CCC/C1=C\c1ccc2c(c1)OCO2,14.6 µM (active)
22,O=C(CCCCCCCC(=O)N1CCCCC1)N1CCCCC1,inactive
23,O=C(c1ccc(Cl)cc1)c1ccc(OCC(O)CN2CCCCC2)cc1 (stereo not given),5.01 µM (active)
24,COC(=O)C1CC2=C(CC(C)(C)CC2=O)N(c2ccccc2)C1=O (stereo not given),inactive
25,COc1ccc(NS(=O)(=O)c2cc(NC(=O)COc3ccccc3F)ccc2OC)cc1,inactive

row,SMILES,Potency
1,CCN1CCN(CCNC(=O)c2ccc(/C=C3/Sc4ccccc4N(Cc4cccc(C)c4)C3=O)cc2)CC1,6.51 µM (active)
2,S=c1[nH]c(-c2cccs2)cn1-c1ccccc1,inactive
3,CC(C)(C)OC(=O)CNC(=O)c1[nH]cnc1C(=O)N[C@@H](CCCCN)C(=O)OC(C)(C)C,inactive
4,CN1CCN(c2ccc(NC(=O)c3ccccc3)cc2)CC1,inactive
5,Cc1ccsc1C(=O)N/N=C/c1ccc([N+](=O)[O-])cc1,inactive
6,CSCCC(NC(=O)COc1ccccc1)C(=O)N(C)CC(=O)Nc1ccc(C)cc1 (stereo not given),inactive
7,COc1ccc(CNC(=O)c2ccc(NS(=O)(=O)c3ccc4[nH]c(=O)[nH]c4c3)cc2)cc1OC,inactive
8,C=CC[C@H](CC(=O)NCCO)C(=O)N[C@@H](COC(=O)[C@@H](CC=C)Cc1ccc(F)cc1)Cc1c[nH]c2ccccc12,inactive
9,Cc1ccc(-n2nc3ccc(NC(=O)/C=C/c4ccco4)cc3n2)cc1C,8.2 µM (active)
10,COc1cc(NS(=O)(=O)c2ccc(NC(=S)NC(=O)c3ccccc3)cc2)nc(OC)n1,inactive
11,O=S(=O)(Nc1cc(Cl)ccc1N1CCOCC1)c1ccccc1Cl,inactive
12,Cc1nc(-c2ccc(F)cc2)c(CC(=O)N(C)CC(=O)Nc2c(C)cccc2C)s1,inactive
13,COC(=O)CN(C(=S)Nc1ccc(Cl)cc1)C1CC(=O)N(c2ccc(OC)cc2)C1=O (stereo not given),inactive
14,OCC[C@H]1C[C@@H](O)[C@H](O)[C@@]2(OCCc3ccccc32)O1,inactive
15,COc1ccc(-c2nc3c(s2)CCc2onc(-c4ccc(Br)cc4)c2-3)cc1,inactive
16,CC(C)CC(=O)Nc1ccc(Cc2ccncc2)cc1,inactive
17,CN(C)CCCn1c(N)c(C#N)c2nc(C#N)c(C#N)nc21,7.31 µM (active)
18,COC(=O)c1ccc(C)c(NC(=O)Cn2c(C)csc2=O)c1,inactive
19,O=C(COC(=O)CNC(=O)C1CCCCC1)NCc1ccccc1,inactive
20,COc1ccc(Cc2nc3ccc(C(=O)NCC4CCOCC4)cc3o2)cc1OC,inactive
21,O=c1c2ccccc2ncn1CCc1ccncc1,inactive
22,N/C(=N\OC(=O)c1ccc2c(c1)OCO2)c1ccc(Br)cc1,inactive
23,O=C(/C=C/c1ccco1)NC(=S)Nc1ccccc1Br,20.6 µM (active)
24,CCOc1cc(/C=C(\C#N)c2nc(-c3cccs3)c(NC(C)=O)s2)ccc1O,5.8 µM (active)
25,CC(C)(C)c1cnnn1-c1ccc([N+](=O)[O-])cc1,inactive

row,SMILES,Potency
1,S=c1[nH]nc(-c2ccc(Cl)cc2)n1CC1CCCO1 (stereo not given),inactive
2,NC(=O)C1(N2CCCC2)CCN(Cc2ccccc2)CC1,inactive
3,O=C1c2cccc3c([N+](=O)[O-])ccc(c23)C(=O)N1CC1CCCO1 (stereo not given),18.4 µM (active)
4,N#Cc1ccc(Oc2ccc(C(F)(F)F)cc2NC(=O)c2ccc(F)cc2)cc1,inactive
5,OCCN1CCN(CCO)C1=S,inactive
6,NC(=S)NN=C1CCCC(C(F)(F)F)C1 (stereo not given),inactive
7,Cc1ccc(C(=O)NCCN2CCOCC2)cc1C,inactive
8,CCOc1ccccc1-c1cc(C(=O)N2CCOCC2)c2ccccc2n1,inactive
9,O=C(Cc1cccc2ccccc12)NCCC1=CCCCC1,inactive
10,COc1ccc(CNC(=O)COC(=O)c2ccc(C)c(S(=O)(=O)N3CCOCC3)c2)cc1OC,inactive
11,O=C(OCC(=O)N1CCN(c2ccccc2)CC1)c1ccc([N+](=O)[O-])s1,inactive
12,Cc1ccc(N=C2NC(=O)/C(=C/C=C/c3ccco3)S2)cc1C,7.31 µM (active)
13,O=C(OCC(=O)N1CCCCC1)c1ccc(OC(F)(F)F)cc1,inactive
14,CSc1ccc(/C=N\NC(=O)COc2ccc(Cl)cc2Br)cc1,13 µM (active)
15,Cc1ccc(Nc2nnc(SC(C)C(=O)NC3CC3)s2)cc1 (stereo not given),inactive
16,CCOC(=O)C1=C(NC(=S)NC(=O)c2ccccc2)c2ccccc2CC1(C)C,4.11 µM (active)
17,Cc1nn(Cc2ccccc2)c2c1C(c1ccccc1)C(C#N)=C(N)O2 (stereo not given),inactive
18,Cc1ccc(C(=O)Nc2ccc3c(c2)OCCO3)cc1S(=O)(=O)N1CCOCC1,inactive
19,CCOC(=O)N1CCN(C(=O)C2CCN(c3ncnc4c3sc3cccc(F)c34)CC2)CC1,inactive
20,O=C(Nc1ccccc1)c1ccc(NC(=O)c2cccs2)cc1,inactive
21,COc1ccc(-c2nc3n(c2Br)CCC3)cc1,inactive
22,O=C(Nc1nnc(-c2ccccc2)o1)c1cccc(S(=O)(=O)N2CCOCC2)c1,inactive
23,O=C(CCNC(=O)c1ccccc1)Nc1nc2ccccc2s1,inactive
24,CC1=C(C(=O)OCc2ccccc2)C(c2ccc(C(F)(F)F)cc2)NC(=O)N1CCCCCC(=O)O (stereo not given),inactive
25,Cc1cc(NC(=O)CSc2nnc(-c3ccco3)n2N)no1,inactive

# — PubChem BioAssay AID624296 (National Center for Advancing Translational Sciences (NCATS), 2012)
